PGK inhibitor: qHTS Assay to Find Inhibitors of Phosphoglycerate Kinase. AID 602233, 2012. Phosphoglycerate kinase, glycosomal (Trypanosoma brucei brucei), P07378. Potency, µM (series often up to 57.5 µM), for inactives: at the highest dose activity change, negative = inhibition, most hits filed as inhibitors. PGK/GAPDH coupled, Kinase-Glo luminescence, 60 min. hit rate 0.043% among 380,000; note: potency is the fitted concentration of half-maximal effect; nearly all actives have a fitted effect of over 60% in size
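Recombinant glycosomal PGK reaction used 1,3-bisphosphoglycerate generated in-well by GAPDH (100nM final) in 100mM TEA pH 7.6, 5mM MgCl2, 0.01% Tween-20. After 60 minutes at room temperature, ATP was read by Kinase-Glo Plus luminescence end-point.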
WRN inhibitor: qHTS for Inhibitors of WRN Helicase | WRN helicase unwinding, fluorescent forked duplex, kinetic | Potency, µM (highest dose often 114 µM), for inactives: at the top dose activity change, negative = inhibition, actives largely listed as inhibitors | hit rate 0.46% among 360,000; note: potency is the fitted concentration of half-maximal effect; nearly all actives have a fitted effect of over 55% in size
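Screening of the MLSMR collection measured strand separation of a quenched forked DNA duplex (100 nM) by 20 nM WRN with 2 mM ATP, all final. Compounds were preincubated with enzyme 15 min at room temperature.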
Tb PFK inh: qHTS Assay to Find Inhibitors of T. brucei phosphofructokinase. ATP-dependent 6-phosphofructokinase (Trypanosoma brucei brucei), O15648. T. brucei PFK, ADP-Glo luminescence. Potency, µM (highest dose often 57.5 µM), without a hit: at the highest dose activity, negative = inhibition, most hits filed as inhibitors. hit rate 0.17% among 330,000;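 note: potency is the fitted concentration of half-maximal effect; 0% = uninhibited 1x PFK enzyme wells and -100% = no-enzyme wells; nearly all actives have a fitted effect of over 60% in size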
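Luminescent ADP detection (ADP-Glo, two-step: ATP depletion then ADP-to-ATP conversion for luciferase) reported PFK activity after 45 min room-temperature reaction of 1.25 nM enzyme with 0.5 mM F6P and 0.1 mM ATP at pH 8.0.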
TDP1 block: qHTS Assay for Inhibitors of Tyrosyl-DNA Phosphodiesterase (TDP1); recombinant TDP1, AlphaScreen DNA substrate cleavage; Tyrosyl-DNA phosphodiesterase 1 (Homo sapiens), Q9NUW8; Potency, µM (doses to about 130 µM), for inactives: at the highest dose activity change, negative = inhibition, actives largely listed as inhibitors; hit rate 0.28% among 350,000; note: potency is the fitted concentration of half-maximal effect; nearly all actives have a fitted effect of over 40% in size
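E. coli-derived human Tdp1, 1 nM final. Cpd preinc 15 min RT; substrate 15 nM final, 5 min RT; AS bead mix 10 ug/ml final, 10 min RT. Signal loss = tyrosine-FITC cleavage. No-enzyme wells = max signal.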
PI5P4Ka inh: qHTS for Inhibitors of phosphatidylinositol 5-phosphate 4-kinase (PI5P4K) | Phosphatidylinositol 5-phosphate 4-kinase type-2 alpha (Homo sapiens), P48426 | PI5P4Kalpha enzyme, ADP-Glo luminescence, 60 min; active compounds read low | max response, % | hit rate 1.2% among 330,000; active = max response of -50% or lower; inconclusive = between -30% and -50%; inactive = -30% or higher; note: value at the top dose of about 77 µM
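Quantitative HTS of the MLSMR library against PI5P4Kalpha with substrate. ATP added last at 5 microM final; room temperature, 60 minutes. Remaining ATP depleted, ADP converted and read as luminescence.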
FEN1 inhibitor: qHTS Assay for the Inhibitors of Human Flap endonuclease 1 (FEN1) | AID 588795, 2011 | hit rate 0.35% among 390,000 | Potency, µM (doses to about 114 µM), inactives show at the top dose activity change, negative = inhibition, most hits filed as inhibitors | Recombinant FEN1 flap cleavage, fluorescence, 15 min | P39748; note: potency is the fitted concentration of half-maximal effect; nearly all actives have a fitted effect of over 65% in size
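Potency values derive from four-parameter Hill fits of normalized qHTS data. The reaction used 10 nM FEN1 preincubated 15 min at room temperature with compound, then 50 nM DNA substrate, read at 0 and 15 min.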
* marks the source's active call; other numbers are inactive results; [ ] = remark or other dose. In the library only some 1.5% were active in any assay of this set; here they are far more common. Unless noted, calls come from the whole dose curve; as a rule, active = well fitted curve in the direction sought with a large enough effect; inconclusive = small, poorly fitted or top-dose-only effect, or another doubt; inactive = no such curve, though single readings can be large; an effect the other way counts as inactive or inconclusive. Unless noted, % is set by controls: 0 for no effect and ±100 for the full control effect.

For NC1=NC(=O)/C(=C/c2ccc(Br)cc2)S1 the results were PGK inhibitor 8.2%, WRN inhibitor 0.5%, Tb PFK inh 1.7%, PI5P4Ka inh -2.7 and FEN1 inhibitor 25.4%.
`Cc1ccc(S(=O)(=O)c2[nH]c(-c3ccccc3)nc2SCC(=O)O)cc1` gave PGK inhibitor 7.2%, TDP1 block -0.5% and FEN1 inhibitor 14.3%.
`O=C(OCC#CCSc1nnc(-c2cccc3ccccc23)o1)c1ccsc1` gave TDP1 block -5.6%.
`Cc1ccc2oc(-c3cccc(NC(=O)COc4ccc(Cl)cc4C)c3C)nc2c1` gave FEN1 inhibitor -3.5%.
`NC(=O)c1cc[n+](CC2=C(C(=O)O)N3C(=O)[C@@H](NC(=O)C(c4ccccc4)S(=O)(=O)[O-])[C@H]3SC2)cc1` (some centres undefined) gave PGK inhibitor 1.12µM*, Tb PFK inh 2.0%, TDP1 block -2.7%, PI5P4Ka inh -96.6* and FEN1 inhibitor 2.24µM*.
`Cc1nc2c(nnn2Cc2ccccc2Cl)c(=O)[nH]1` gave PGK inhibitor inactive, WRN inhibitor -2.4%, Tb PFK inh -1.2%, PI5P4Ka inh 3.0 and FEN1 inhibitor -0.2%.
`O=C(c1ccco1)N1CCN(C(=O)c2cc(-c3ccccn3)nc3ccccc23)CC1` gave PGK inhibitor 2.2%, WRN inhibitor -4.3%, Tb PFK inh 2.3%, TDP1 block 0.0%, PI5P4Ka inh -8.1 and FEN1 inhibitor -4.0%.
Screening CC(C)(C)N1NC2(CCCCC2)NC1=S returned PGK inhibitor 0.9%, WRN inhibitor -17.5%, Tb PFK inh 2.9%, TDP1 block 5.8%, PI5P4Ka inh -58.1* and FEN1 inhibitor 2.3%.
`Cc1cc[n+](CCC2CCCCC2)cc1` gave FEN1 inhibitor 2.0%.
Screening Nc1nc2ncc(C(=O)c3cc(Cl)cc(Cl)c3O)cc2s1 returned PGK inhibitor -7.7%, WRN inhibitor inconclusive, Tb PFK inh 1.7%, TDP1 block 8.6%, PI5P4Ka inh -56.6* and FEN1 inhibitor -12.4%.
`COc1cccc(C2c3c(ncn(-c4ccncc4)c3=N)Oc3ccc4ccccc4c32)c1` (centres undefined) gave TDP1 block 3.2%.
COc1cc2c(NC3CCN(C)CC3)nc(N3CCCN(C)CC3)nc2cc1OCCCCN was read as FEN1 inhibitor 10µM*.
Cc1ccc(/C=C/C(=O)NCc2ccccn2)o1 was read as PGK inhibitor inconclusive, WRN inhibitor 50.1µM*, Tb PFK inh inconclusive, TDP1 block 14.1µM*, PI5P4Ka inh -63.6* and FEN1 inhibitor -25.6%.
COc1cc2ccccc2cc1C(=O)NC(=S)Nc1ccc(C(=O)O)cc1 was read as PGK inhibitor -8.3%, WRN inhibitor -12.8%[11.6 µM], Tb PFK inh -0.6%, TDP1 block 50.1µM*, PI5P4Ka inh -4.7 and FEN1 inhibitor inconclusive.
COc1ccc2nc(N/C(N)=N/C(=S)Nc3c(C)cccc3C)nc(C)c2c1 was read as PGK inhibitor -15.9%, WRN inhibitor 27.3%, Tb PFK inh -3.8%, TDP1 block 8.2%, PI5P4Ka inh 0.6 and FEN1 inhibitor 31.6µM*.
`S=C1Nc2ccccc2CS1` gave PGK inhibitor -8.0%, WRN inhibitor 6.4% and PI5P4Ka inh -18.7.
O=C(O)c1cccc(N/N=C(\N=Nc2ccccc2)c2ccccc2)c1 was read as PGK inhibitor -8.1%, WRN inhibitor 0.0%, Tb PFK inh -10.5%, TDP1 block 14.7%, PI5P4Ka inh 8.0 and FEN1 inhibitor -2.7%.
Screening CC(=O)Nc1ccc(S(=O)(=O)N2CCN(C(=O)C3COc4ccccc4O3)CC2)cc1 (centres undefined) returned PGK inhibitor -4.4%, WRN inhibitor -1.2%, Tb PFK inh -5.7%, TDP1 block 4.4%, PI5P4Ka inh -5.2 and FEN1 inhibitor -2.0%.
COc1ccc2c(c1)c1ccc3c(c1n2C)C(=O)C=CC3=O was read as PGK inhibitor -3.1%, WRN inhibitor -15.9%, Tb PFK inh -10.2%, TDP1 block 5.9%, PI5P4Ka inh -73.9* and FEN1 inhibitor inconclusive.
Screening CCOc1cc(/C=C2\N=C(SCC)SC2=O)cc([N+](=O)[O-])c1OC(C)=O returned PGK inhibitor -20.5%, WRN inhibitor -22.0%, Tb PFK inh 3.9%, TDP1 block 0.9%, PI5P4Ka inh -68.4* and FEN1 inhibitor inconclusive.
For C/C(=N\NC(=O)CSc1nc(C)[nH]c1[N+](=O)[O-])c1ccc(F)cc1 the results were PGK inhibitor -0.3%, WRN inhibitor -0.5%, Tb PFK inh 0.0%, TDP1 block 5.9%, PI5P4Ka inh -66.5* and FEN1 inhibitor -12.5%.
Screening CCN(CC)Cc1cc(O)c(CN(CC)CC)cc1O returned PGK inhibitor -26.1%, WRN inhibitor 50.1µM*, Tb PFK inh -14.3%, TDP1 block 7.94µM*, PI5P4Ka inh -10.7 and FEN1 inhibitor inconclusive.
CNc1c(C(=O)O)ccc2c1C(=O)c1ccccc1C2=O was read as PGK inhibitor -28.7%, WRN inhibitor -29.0%, Tb PFK inh -5.0%, TDP1 block 5.4%, PI5P4Ka inh inconclusive and FEN1 inhibitor inconclusive.
For O=C(O)c1cccc(-c2ccc(/C=N/n3cnc4sc5c(c4c3=O)CCCC5)o2)c1 the results were Tb PFK inh -0.7% and TDP1 block 17.8µM*.
`O=C1c2cc(Br)ccc2N(Cc2ccc(Br)cc2)S(=O)(=O)C1c1cc(Cl)c(Cl)cc1[N+](=O)[O-]` (centres undefined) gave PGK inhibitor -9.6%, WRN inhibitor inconclusive, Tb PFK inh -0.3%, TDP1 block 9.3%, PI5P4Ka inh -60.7* and FEN1 inhibitor inconclusive.
